Assay results reported in PubChem BioAssay.
Activity calls are given as the source filed them.

Tests used:
[1] = small molecules captured by biotinylated probe aFSTL3 – biochemical, small-molecule microarray, fluorescence 635/667, stem cell growth factor project, primary screen (AID 1064); settings: higher = more signal;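 note: measures binding of the biotinylated anti-FSTL3 antibody to printed compounds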
[2] = binders from COS7 lysate, DM2A8 probe, primary screen, torsin A project, cell lysate, small-molecule microarray, fluorescence 635/667 (AID 1065); settings: higher = more signal, COS7 lysate expressing mutant human TOR1A
[3] = small molecules captured by biotinylated probe aFGF2 – biochemical, small-molecule microarray, fluorescence 635/667, stem cell growth factor project, primary screen (AID 1067); settings: higher = more signal;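 note: measures binding of biotinylated aFGF2 protein to printed compounds on slides; z-score merges feature fluorescence and signal-to-noise across triplicate slides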
[4] = small molecules captured by biotinylated probe aFGF10 – biochemical, small-molecule microarray, fluorescence 635/667, stem cell growth factor project, primary screen (AID 1071); settings: higher = more signal;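 note: score merges 667 nm spot intensity and signal to noise from triplicate slides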
[5] = target: Neurogenic locus notch homolog protein 2 (Homo sapiens) (UniProt Q04721); experiment: small molecules binding Notch2 protein – biochemical, small-molecule microarray, 635 nm fluorescence, stem cell growth factors, primary screen (AID 1073); settings: higher = more signal
[6] = target: Pro-neuregulin-1, membrane-bound isoform (Homo sapiens) (UniProt Q02297); experiment: small molecules binding neuregulin-1 protein – biochemical, small-molecule microarray, fluorescence 635/667, psychiatric disease protein project, primary screen (AID 1075); settings: NRG1 binding, 635 nm fluorescence, higher = more signal;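 note: score combines 667 nm spot fluorescence with signal to noise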
[7] = test system: Neuregulin-1 EGF-like domain; experiment: small molecules binding NRG1 EGF domain – biochemical, small-molecule microarray, 635 nm fluorescence, primary screen (AID 1081); settings: higher = more signal;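 note: binding of the protein to compounds printed on small-molecule microarray slides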
[8] = FRG1 expression reporter modulators in myotubes – cell-based, C2C12 myotubes, firefly/Renilla luciferase, luminescence, FRG1 inhibition for FSHD, primary screen (AID 1084); settings: FRG1 promoter luciferase, higher = more signal, called active from +8 up or from −8 down
[9] = small molecules captured by biotinylated probe aFST – biochemical, small-molecule microarray, fluorescence 635/667, stem cell growth factor project, primary screen (AID 1086); settings: higher = more signal;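 note: score merges 667 nm fluorescence with signal-to-noise of each printed compound spot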
[10] = binders of probe aHhip on microarray, primary screen, stem cell growth factor project, biochemical, small-molecule microarray, fluorescence 635/667 (AID 1087); settings: higher = more signal;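 note: score merges spot fluorescence at 667nm with spot signal to noise ratio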
[11] = test system: PRMT1 (protein arginine N-methyltransferase 1); experiment: small molecules binding arginine methyltransferase PRMT1 – biochemical, small-molecule microarray, 635 nm fluorescence, primary screen (AID 1088); settings: higher = more signal;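 note: binding of Prmt1 protein to compounds spotted on small-molecule microarray slides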
[12] = growth effects on S. cerevisiae YJM789 – YJM789 clinical isolate, OD600, 24 h, basal, primary screen (AID 1089); settings: higher = more signal, called active from +8 up or from −8 down;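 note: growth of clinical yeast isolate S. cerevisiae YJM 789 seeded 1000 cells per well; test concentration not given here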
[13] = S. pombe growth modifiers, basal conditions – strain 972, OD600, 24 h, no modulator, primary screen (AID 1090);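 note: basal condition with compound alone and no growth modifier present; test concentration not given here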; settings: S. pombe 972 growth, higher = more signal, called active from +8 up or from −8 down
[14] = budding yeast growth modifiers under rapamycin – strain BY4716, OD600, 96 h, primary screen (AID 1091); note: test concentration not given here; settings: S. cerevisiae BY4716 + rapamycin, higher = more signal, called active from +8 up or from −8 down
[15] = target: Torsin-1A-interacting protein 2 (Homo sapiens) (UniProt Q8NFQ8); experiment: small molecules binding lysate-expressed LULL1 – cell lysate, human LULL1 lysate, 635/667 nm fluorescence, primary screen (AID 1092); settings: small-molecule microarray, hLULL1 lysate binding, 635 nm fluorescence; higher = more signal;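 note: probe is lysate of COS7 cells overexpressing human LULL1; score merges per-feature 667 nm fluorescence with signal-to-noise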
[16] = optical density change of DRC41 E. coli – strain DRC41, OD650, 24 h, E. coli filamentation project, primary screen (AID 1093);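 note: MC1000 strain lacking acrAB efflux and sulA so SOS filamentation is blocked; test concentration not given here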; settings: E. coli DRC41 growth, higher = more signal, called active from +8 up or from −8 down
[17] = probe aLefty2 binding to arrayed compounds – biochemical, biotinylated probe, 635/667 nm fluorescence, primary screen (AID 1094); settings: small-molecule microarray, higher = more signal;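 note: score merges spot fluorescence near 667 nm with spot signal-to-noise ratio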
[18] = test system: Noggin (protein binding on small-molecule microarray); experiment: small molecules binding Noggin protein – biochemical, 635/667 nm fluorescence, primary screen (AID 1095); settings: 635 nm fluorescence, higher = more signal;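 note: score merges 667 nm feature fluorescence with signal to noise over triplicate slides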
[19] = target: Neurogenic locus notch homolog protein 3 (Homo sapiens) (UniProt Q9UM47); experiment: small molecules binding NOTCH3 protein – biochemical, 635/667 nm fluorescence, primary screen (AID 1096); settings: small-molecule microarray, 635 nm fluorescence, higher = more signal
[20] = probe aEGFR binding to arrayed compounds – biochemical, biotinylated probe, 635/667 nm fluorescence, primary screen (AID 1097); settings: small-molecule microarray, higher = more signal;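 note: probe is a biotinylated anti-EGFR antibody binding compounds printed on slides; score combines fluorescence near 667 nm and signal to noise of each spot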

Chain of Torsin-1A-interacting protein 2 (Homo sapiens) (Q8NFQ8 whole entry, looked up): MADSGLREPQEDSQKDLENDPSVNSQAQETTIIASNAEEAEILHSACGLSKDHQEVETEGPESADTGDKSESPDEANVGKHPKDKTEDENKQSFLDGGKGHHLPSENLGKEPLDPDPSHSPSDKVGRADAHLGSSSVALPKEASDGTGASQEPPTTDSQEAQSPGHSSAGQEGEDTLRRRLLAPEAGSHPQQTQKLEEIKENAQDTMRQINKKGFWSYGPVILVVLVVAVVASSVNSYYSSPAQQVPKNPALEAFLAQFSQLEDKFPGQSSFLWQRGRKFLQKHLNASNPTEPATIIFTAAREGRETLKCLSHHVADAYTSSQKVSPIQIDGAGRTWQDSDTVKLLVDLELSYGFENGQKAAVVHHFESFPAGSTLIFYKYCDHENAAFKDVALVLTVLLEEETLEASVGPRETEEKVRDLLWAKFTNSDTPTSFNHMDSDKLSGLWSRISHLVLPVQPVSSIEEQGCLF
Chain of Neurogenic locus notch homolog protein 3 (Homo sapiens) (Q9UM47 whole entry, looked up): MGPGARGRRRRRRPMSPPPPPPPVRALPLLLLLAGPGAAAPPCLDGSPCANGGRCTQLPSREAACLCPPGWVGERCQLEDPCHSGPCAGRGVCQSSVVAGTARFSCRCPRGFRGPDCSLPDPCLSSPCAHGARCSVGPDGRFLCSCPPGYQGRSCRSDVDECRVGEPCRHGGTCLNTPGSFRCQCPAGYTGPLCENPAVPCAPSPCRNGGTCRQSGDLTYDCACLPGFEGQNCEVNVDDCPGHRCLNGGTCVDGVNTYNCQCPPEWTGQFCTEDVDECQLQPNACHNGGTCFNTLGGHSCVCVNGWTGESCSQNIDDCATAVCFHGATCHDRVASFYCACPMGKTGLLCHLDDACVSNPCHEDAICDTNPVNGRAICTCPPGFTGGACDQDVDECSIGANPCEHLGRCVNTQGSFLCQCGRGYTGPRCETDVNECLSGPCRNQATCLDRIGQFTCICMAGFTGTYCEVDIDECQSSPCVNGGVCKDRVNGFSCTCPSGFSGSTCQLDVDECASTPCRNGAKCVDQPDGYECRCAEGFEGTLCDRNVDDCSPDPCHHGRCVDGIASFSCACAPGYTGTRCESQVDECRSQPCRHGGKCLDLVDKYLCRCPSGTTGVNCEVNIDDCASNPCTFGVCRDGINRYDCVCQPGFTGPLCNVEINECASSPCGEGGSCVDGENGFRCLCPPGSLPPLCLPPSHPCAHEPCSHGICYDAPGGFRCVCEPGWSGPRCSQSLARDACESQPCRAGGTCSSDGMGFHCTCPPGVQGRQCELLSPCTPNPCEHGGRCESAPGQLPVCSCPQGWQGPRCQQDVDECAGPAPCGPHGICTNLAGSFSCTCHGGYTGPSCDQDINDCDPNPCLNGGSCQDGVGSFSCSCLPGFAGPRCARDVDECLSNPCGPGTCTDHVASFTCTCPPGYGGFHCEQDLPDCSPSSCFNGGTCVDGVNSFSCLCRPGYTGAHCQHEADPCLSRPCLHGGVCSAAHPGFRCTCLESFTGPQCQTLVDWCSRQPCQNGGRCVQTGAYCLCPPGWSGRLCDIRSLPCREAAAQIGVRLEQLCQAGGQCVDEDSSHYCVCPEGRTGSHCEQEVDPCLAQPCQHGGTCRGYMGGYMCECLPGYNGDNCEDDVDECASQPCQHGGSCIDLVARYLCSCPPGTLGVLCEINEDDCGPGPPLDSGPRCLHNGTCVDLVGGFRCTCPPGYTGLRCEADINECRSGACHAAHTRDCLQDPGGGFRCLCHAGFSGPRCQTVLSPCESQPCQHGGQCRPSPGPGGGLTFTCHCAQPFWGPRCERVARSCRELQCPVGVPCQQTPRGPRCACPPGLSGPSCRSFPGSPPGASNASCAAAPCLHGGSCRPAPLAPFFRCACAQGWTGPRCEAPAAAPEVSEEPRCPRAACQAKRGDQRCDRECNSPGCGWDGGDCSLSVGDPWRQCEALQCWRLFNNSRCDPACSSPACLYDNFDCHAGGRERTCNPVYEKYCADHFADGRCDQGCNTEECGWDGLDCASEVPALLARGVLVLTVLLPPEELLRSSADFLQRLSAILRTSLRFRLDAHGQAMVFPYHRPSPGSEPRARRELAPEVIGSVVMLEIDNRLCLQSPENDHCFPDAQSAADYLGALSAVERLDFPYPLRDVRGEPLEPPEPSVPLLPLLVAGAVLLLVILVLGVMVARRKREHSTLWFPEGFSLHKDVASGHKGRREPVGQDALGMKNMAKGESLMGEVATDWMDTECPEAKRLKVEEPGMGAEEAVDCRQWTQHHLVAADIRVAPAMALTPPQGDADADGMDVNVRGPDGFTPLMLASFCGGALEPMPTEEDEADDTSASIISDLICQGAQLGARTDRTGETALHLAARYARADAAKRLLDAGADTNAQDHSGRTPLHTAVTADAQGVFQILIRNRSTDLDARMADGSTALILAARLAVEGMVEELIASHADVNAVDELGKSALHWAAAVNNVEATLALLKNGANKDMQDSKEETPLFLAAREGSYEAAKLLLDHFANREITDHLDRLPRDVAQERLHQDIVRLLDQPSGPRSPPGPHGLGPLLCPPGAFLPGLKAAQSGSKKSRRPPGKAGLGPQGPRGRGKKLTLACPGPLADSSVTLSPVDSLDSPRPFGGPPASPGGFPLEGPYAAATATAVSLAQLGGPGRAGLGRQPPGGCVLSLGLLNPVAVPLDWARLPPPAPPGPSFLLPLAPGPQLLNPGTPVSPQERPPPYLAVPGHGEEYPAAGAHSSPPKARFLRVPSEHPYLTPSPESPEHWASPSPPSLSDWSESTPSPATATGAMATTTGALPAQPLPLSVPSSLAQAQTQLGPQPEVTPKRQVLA
Chain of Pro-neuregulin-1, membrane-bound isoform (Homo sapiens) (Q02297 whole entry, looked up, the tested form may be a part, canonical isoform): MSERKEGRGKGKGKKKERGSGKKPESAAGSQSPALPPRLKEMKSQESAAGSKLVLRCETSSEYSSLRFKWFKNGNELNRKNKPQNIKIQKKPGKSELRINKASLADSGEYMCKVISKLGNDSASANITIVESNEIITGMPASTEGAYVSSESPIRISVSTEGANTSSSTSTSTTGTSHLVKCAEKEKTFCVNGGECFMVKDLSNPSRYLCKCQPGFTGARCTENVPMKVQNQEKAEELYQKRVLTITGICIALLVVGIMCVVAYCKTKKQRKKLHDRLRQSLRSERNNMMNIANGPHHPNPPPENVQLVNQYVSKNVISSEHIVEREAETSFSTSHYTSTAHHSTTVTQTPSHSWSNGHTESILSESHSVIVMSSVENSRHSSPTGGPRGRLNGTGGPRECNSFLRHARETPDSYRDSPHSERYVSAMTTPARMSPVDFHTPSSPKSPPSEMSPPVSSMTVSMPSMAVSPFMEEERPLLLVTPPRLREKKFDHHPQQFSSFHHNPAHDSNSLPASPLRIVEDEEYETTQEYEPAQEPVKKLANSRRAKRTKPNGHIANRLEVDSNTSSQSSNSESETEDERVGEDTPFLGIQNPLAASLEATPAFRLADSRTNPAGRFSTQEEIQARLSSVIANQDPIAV

| Structure (SMILES) | composite z-score [1] | composite z-score [2] | composite z-score [3] | composite z-score [4] | composite z-score [5] | composite z-score [6] | composite z-score [7] | z-score [8] | composite z-score [9] | composite z-score [10] | composite z-score [11] | z-score [12] | z-score [13] | z-score [14] | composite z-score [15] | z-score [16] | composite z-score [17] | composite z-score [18] | composite z-score [19] | composite z-score [20] |
| --- | --- | --- | --- | --- | --- | --- | --- | --- | --- | --- | --- | --- | --- | --- | --- | --- | --- | --- | --- | --- |
| C/C=C/[C@H](CCn1cc([C@H](O)c2ccccc2)nn1)[Si](C)(C)c1ccc(OC)cc1 | 1.18 | -0.153 | -0.234 | -0.071 | -1.51 | 0.0287 | -0.0288 | -0.488 (inactive) | -1.04 | -0.374 | -0.144 | -0.298 (inactive) | -1.05 (inactive) | -0.229 (inactive) | 0.0061 | 0.0004 (inactive) | -0.139 | -0.953 | -0.999 | -0.375 |
| COCCn1c(C(=O)N2CCCC2)cc2c1C[C@H]1CN(C(=O)c3ccccc3)[C@@](Cc3ccc(OC)cc3)(C(=O)OC)[C@@H]21 | 1.42 | 1.86 | 0.264 | 0.43 | 1.64 | 2.12 | 0.905 | -1.1 (inactive) | 0.602 | -0.0994 | 0.0027 | -2.08 (inactive) | 0.422 (inactive) | -0.651 (inactive) | 1.72 | 0.0251 (inactive) | 0.656 | -0.843 | 1.1 | 0.147 |
| CCCCN1CC=CC23O[C@@H]4C=CCCOC(=O)C4[C@H]2C(=O)N(CCCO)[C@@H]3C1=O (stereo not given in full) | -0.0115 | -0.265 | -0.147 | -0.609 | -1.08 | -0.931 | -0.053 | 0.211 (inactive) | -0.277 | -0.191 | -0.253 | -0.174 (inactive) | -0.788 (inactive) | -0.497 (inactive) | -0.748 | 1.02 (inactive) | -0.172 | 0.217 | -1.68 | -0.244 |
| CN1C(=O)C2C=CC(C(O)c3ccccc3)N(NC(=O)OC(C)(C)C)C2C1=O (stereo not given) | -0.366 | 0.583 | 0.0728 | 0.268 | 1.34 | 0.871 | 0.792 | 1.82 (inactive) | 0.868 | -0.0645 | 0.408 | 0.382 (inactive) | 1.52 (inactive) | 1.45 (inactive) | 2.93 | -0.828 (inactive) | 0.0875 | -0.201 | 0.497 | 0.0182 |
| CS(=O)(=O)CCOC(=O)C1=CC(c2ccc(CO)cc2)=CC(c2cccs2)N(Cc2cccc(OC(F)(F)F)c2)C=C1C(=O)OCCS(C)(=O)=O (stereo not given) | -0.398 | 0.405 | 0.024 | 0.708 | 1 | 1.63 | 0.999 | 0.371 (inactive) | 1.14 | 0.0139 | 1.34 | -0.246 (inactive) | -3.38 (inactive) | 2.41 (inactive) | 3.12 | -0.575 (inactive) | -0.0833 | 0.333 | 0.856 | -0.0688 |
